Compound activity (PubChem)
ATXN2 expr inh: Primary qHTS for Inhibitors of ATXN expression | HEK-293 ATXN2-luciferase reporter, luminescence, 24 h | Potency, µM (highest dose often 57 µM), inactives show at the top dose activity change, negative = inhibition, actives largely listed as inhibitors | 360,000 tested, 0.72% active | AID 1745845, 2022; further: potency means the concentration at half of the fitted maximal effect; on the % scale 0 is the no-effect control and ±100 the full control effect; nearly all actives have a fitted effect of over 55% in size
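qHTS (up to 57 uM final) was run with 24 h compound exposure of reporter cells at 37 °C. Each well was multiplexed: SteadyGlo luminescence measured ATXN2-luciferase expression after a fluorogenic Gly-Phe-AFC viability readout (25 uM final).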
IDH1 R132H inh: qHTS for Inhibitors of mutant isocitrate dehydrogenase 1 (IDH1): qHTS; Potency, µM (highest dose often 76.6 µM), for inactives: at the highest dose activity change, negative = inhibition, hits mostly inhibitors; Isocitrate dehydrogenase [NADP] cytoplasmic (Homo sapiens), O75874; IDH1-R132H enzyme, NADPH consumption, diaphorase/resazurin fluorescence; 390,000 tested, 0.093% active; further: potency means the concentration at half of the fitted maximal effect; on the % scale 0 is the no-effect control and ±100 the full control effect; nearly all actives have a fitted effect of over 65% in size
Target sequence (O75874 whole entry R132H, stated change not applied): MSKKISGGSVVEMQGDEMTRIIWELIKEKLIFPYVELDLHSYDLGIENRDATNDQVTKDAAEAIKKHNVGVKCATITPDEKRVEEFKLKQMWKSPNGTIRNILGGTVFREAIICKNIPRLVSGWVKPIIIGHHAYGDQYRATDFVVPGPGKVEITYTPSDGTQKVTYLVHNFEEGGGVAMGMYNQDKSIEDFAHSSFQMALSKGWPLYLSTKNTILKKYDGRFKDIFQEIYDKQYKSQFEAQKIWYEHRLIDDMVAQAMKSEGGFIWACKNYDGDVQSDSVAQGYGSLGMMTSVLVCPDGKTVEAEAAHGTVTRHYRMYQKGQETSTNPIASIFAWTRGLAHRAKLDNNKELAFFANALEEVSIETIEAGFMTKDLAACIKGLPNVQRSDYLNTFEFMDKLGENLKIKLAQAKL
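IDH1-R132H (0.5 ug/mL dispensed) in pH 7.5 Tris buffer was preincubated 30 min with compound, then given a substrate mix of 0.016 mM NADPH and 2 mM alpha-KG for 80 min at room temperature; remaining NADPH was read by diaphorase/resazurin fluorescence.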
ATXN viability: Viability Counterscreen for Primary qHTS for Inhibitors of ATXN expression; 400,000 tested, 0.49% active; AID 651635, 2014; Potency, µM (doses to about 56.7 µM), most hits filed as cytotoxic; S2 cells (HEK-293 line with an ATXN2-luciferase reporter) viability, CellTiter-Fluor protease fluorescence, 24 h; further: potency means the concentration at half of the fitted maximal effect; nearly all actives have a fitted effect of over 40% in size
TGFb inhibitor: qHTS for Inhibitors of TGF-b | HepG2 CAGA-GFP TGF-b/SMAD3 reporter, GFP fluorescence, 18 h; TGF-beta stimulated, 500 pg/mL final | AID 588855, 2011 | Potency, µM (top dose mostly 46.1 µM), without a hit: at the top dose activity, negative = inhibition, most hits filed as inhibitors | 410,000 tested, 1.2% active; further: potency means the concentration at half of the fitted maximal effect; on the % scale 0 is the no-effect control and ±100 the full control effect; nearly all actives have a fitted effect of over 65% in size
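Read-out: total well GFP (ex488/em500-530) summed from mean per-cell fluorescence. Cells: HEPG2 CAGA-GFP, 1% FBS DMEM, 18 h at 37 degrees C with 500 pg/mL final TGF-beta. Unstimulated wells served as the full-inhibition control; stimulated DMSO wells = 0%.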
LDHA block: qHTS assay for inhibitors of human lactate dehydrogenase; activity change, % (values are at about 110 or 230 µM); purified LDHA, NADH/diaphorase-resazurin fluorescence; stronger effect = lower value; 480,000 tested, 0.15% active; AID 1347041, 2019; in the data active means activity change below about -30%; inconclusive means mostly about -25% to -30%;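 further: plate controls were DMSO wells for no effect and wells without enzyme for full effect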
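Enzyme activity of human lactate dehydrogenase 5 (2 nM; 0.06 mM NADH, 0.2 mM pyruvate, 5 min, RT) is measured via a resazurin/diaphorase fluorescence readout of residual NADH.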
HepG2 viability: qHTS for Inhibitors of TGF-b: Cytotox Counterscreen. HepG2 CAGA-GFP viability, ATP luminescence, 18 h. Potency, µM (series often up to 46.1 µM), for the others: top-dose activity change, negative = cytotoxicity, hits mostly cytotoxic. 410,000 tested, 0.76% active; further: potency means the concentration at half of the fitted maximal effect
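HepG2 CAGA-GFP cells (1000/well, DMEM with 1% FBS) received compound, then TGF-beta at 500 pg/mL final, and were incubated 18 hours at 37 degrees C. Viability was read by CellTiter-Glo luminescence. Media-only wells were set as complete cell-killing and DMSO as no toxicity.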
The depositor's hits bear a star; i = inactive; ? = inconclusive; . = no result shown; [ ] = another dose, or the depositor's remark. Rows were chosen to be rich in hits. Some 2.2% of all compounds tested hit in one or more screens of this group. Unless noted, the call rests on the fitted dose curve; in most records, active means well fitted curve in the direction sought with a large enough effect; inconclusive means small, poorly fitted or top-dose-only effect, or another doubt; inactive means no such curve, though single readings can be large; an effect the other way counts as inactive or inconclusive.

SMILES	ATXN2 expr inh	IDH1 R132H inh	ATXN viability	TGFb inhibitor	LDHA block	HepG2 viability
CS(=O)(=O)c1ccc2nc(NC(=O)CCS(=O)(=O)c3ccccc3)sc2c1	?	-6%	32µM*	?	-12	7.1µM*
N#C/C(=C(/O)COC(=O)CSc1ccc2ccccc2c1)c1nc2ccccc2[nH]1	?	4%	20µM*	-1%	7	3%
CC(C)(C)OC(=O)NCCCCCNC(=O)c1nc[nH]c1C(=O)NCc1ccc(CNC(=O)OC(C)(C)C)cc1	20µM*	-3%[38.3 µM]	16µM*	?	3	-15%
O=C1/C(=C/c2ccc([N+](=O)[O-])cc2)C=C(c2ccccc2)N1c1ccccc1	-2%	12%	i	-1%	1	-10%
COc1ccc(OCC(=O)N2CCN(c3nnc(-c4ccc(C)cc4)c4ccccc34)CC2)cc1	?	-4%	?	-27%	-1	3%
Cc1c(CNCCc2ccc(S(N)(=O)=O)cc2)c(C(=O)O)c(C)n1Cc1ccc(Cl)cc1	-2%	-4%	i	2%	0	1%
CCOc1ccc(NC(=O)C2CCCCN2S(=O)(=O)c2ccccc2)cc1 (centres undefined)	46%	10%	i	-1%	-1	-17%
Cc1ccc(Cl)cc1N1CCN(C(=O)c2c(C)oc3ncnc(N4CCCCC4)c23)CC1	28µM*	-5%	?	?	-3	-66%
CCOc1ccc(Nc2c3ccccc3nc3ccccc23)cc1	11µM*	-1%	?	?	-1	-53%
O=C(NC1CCCC1)C(c1ccc(F)cc1)N(C(=O)c1csnn1)c1ccccc1 (centres undefined)	-5%	-5%	i	2%	-2	9%
C(=N\Nc1ccc2ccccc2n1)/c1ccc2c(c1)OCCO2	?	8%	?	16µM*	-2	-65%
O=C(N/N=C/c1cc(Cl)ccc1O)c1ccc(Br)cc1	4.5µM*	1%	i	-16%	-12	-18%
COc1cc(NC(=O)CCNC(=O)Cn2cnc3sc4c(c3c2=O)CCCC4)cc(OC)c1OC	-10%	2%	i	0%	-7	6%
Cc1[nH]nc2c1C(c1cc(Br)cs1)C(C#N)=C(N)O2 (centres undefined)	-39%	4%	i	10µM*	-3	-65%
O=C1CC(/C=C/c2ccc(Cl)cc2)=Nc2ccccc2N1	-20%	1%	?	11µM*	2	-41%
CCN(c1cccc(C)c1)S(=O)(=O)c1ccc(-c2cc(C)no2)s1	.	2%	?	?	1	-14%
O=C(CN1CCN(S(=O)(=O)c2ccccc2)CC1)Nc1cccc(C(F)(F)F)c1	-26%	6%	i	-6%	4	-38%
Cc1ccc(C(=O)N/C(=C\c2ccc(Br)cc2)c2nc(=S)[nH][nH]2)cc1	?	0%	.	?	3	13µM*
CCc1ccc(CNC(=O)c2sc3ncccc3c2-n2c(C)ccc2C)cc1	-34%	8%	?	11µM*	6	-43%
Cc1ccc2c(c1)c1c(n2CC(O)CNC2CCCC2)CCCC1 (centres undefined)	.	-8%	25µM*	?	-6	-101%
O=C1c2ccccc2S(=O)(=O)N1Cc1nc2ccccc2s1	4µM*	1%	i	-6%	-5	-5%
FC(F)(F)c1ccc(NC(=S)NC2CCCCC2)cc1	-10%	4%	i	?	-1	-39%
C=CC(=O)N1c2ccccc2Sc2ccc(NC(=O)OCC)cc21	?	1%	?	16µM*	-5	-22%
CCCCCCCCCCCC[n+]1ccc(C)c2ccccc21	.	.	.	?	.	-30%
Cc1ccc(Cn2c(=N)n(CC(=O)c3ccc([N+](=O)[O-])cc3)c3ccccc32)cc1	20µM*	8%	.	-22%	-6	-25%
SMILES	ATXN2 expr inh	IDH1 R132H inh	ATXN viability	TGFb inhibitor	LDHA block	HepG2 viability
Cc1ccccc1OCC(O)Cn1c(N)nc2c1c(=O)n(C)c(=O)n2C (centres undefined)	.	.	.	.	-37*	.
Cc1cc(C)n(C(=O)C2CCCN2S(=O)(=O)c2ccc(Cl)cc2)n1 (centres undefined)	0%	-2%	i	2%	-5	-2%
CC(C)C[C@H](NC(=O)c1nc[nH]c1C(=O)NCc1ccc(CNC(=O)OC(C)(C)C)cc1)C(=O)OC(C)(C)C	-18%	?	?	?	0	-24%
Cc1ccc(S(=O)(=O)N2C[C@H]3N(C(=O)OC(C)C)N(C(=O)OC(C)C)C[C@H](OC(=O)NCC4CCCCC4)[C@@]3(O)C2)cc1	-38%	6%	32µM*	?	3	-39%
COc1cccc(-c2cc(C(=O)NCCCn3ccnc3)no2)c1	30%	4%	i	-3%	-5	2%
Nc1cc(=O)n(Cc2ccccc2)c(=O)n1-c1ccc(F)cc1	-15%	3%	i	8%	-9	-8%
Cc1ccc(Cl)cc1N(C)C(=O)c1cc2ccc3cccnc3c2[nH]1	.	0%	.	11µM*	6	13µM*
O=C1C=C(c2ccccc2)CC(c2cccs2)C1n1cnc([N+](=O)[O-])c1 (centres undefined)	-5%	4%	i	8%	8	2%
O=C(O)c1cccc(-c2nnn(Cc3ccccc3Cl)n2)c1	11µM*	1%	i	4%	-4	5%
CC[C@H](C)Cc1cn([C@@H](CCCCN)C(=O)NCCCCCCCCCCC(=O)N2CCNCC2)nn1	2%	-2%	i	19%	-17	-2%
CN(/N=C/c1cc(Br)cc(Br)c1O)c1cccc(C(F)(F)F)n1	?	3%	.	?	4	3.2µM*
CC(=O)Nc1ccc(Sc2ccnc3cc(Cl)ccc23)cc1	.	.	.	.	1	.
COc1ccccc1CNC(=O)c1ccc(-c2csc(C3CC3)n2)cc1	.	.	.	.	7	.
Cc1c2ccccc2nc2c(F)c(NCCO)c(F)c(F)c12	8%	0%	i	47%	17	-6%
CN(C)S(=O)(=O)c1ccc2c(c1)/C(=C/c1cc3c([nH]1)CCCC3)C(=O)N2	19%	-15%	?	77%	-5	3%
CC(C)(C)c1ccc(Cn2nc(C(=O)O)c3ccccc3c2=O)cc1	.	.	.	.	5	.
